In PubChem BioAssay AID798 (PCMD, 2007) one finds inhibition data, which are given here for 96 molecules.

Among all 220,000 compounds or so, about 300 (0.14%) were called active. Only a selection was taken, and actives are over-represented in it overall. Unmarked numbers belong to inactive results.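 The calls were made as follows: active = inhibition of at least 40%; inactive = inhibition below 40%.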 Where a SMILES comes first, the peptide text is derived from it. The star is where a group is joined. OPac = O=C(CO*)c1ccccc1; Bz = O=C(c1ccccc1)*

The target in the assay is Coagulation factor XI (Homo sapiens) (UniProt P03951). Briefly: human FXIa protease inhibitors, primary screen, biochemical, 1536-well (AID 798).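 Also: fluorescence of freed AMC excited at 355 nm; 0% = enzyme without compound and 100% = no enzyme blank.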 As to conditions: purified FXIa, Boc-Glu-Ala-Arg-AMC fluorogenic substrate; at 5 µM; stronger effect = higher value.
Chain of Coagulation factor XI (Homo sapiens) (P03951 19-387 limits assumed): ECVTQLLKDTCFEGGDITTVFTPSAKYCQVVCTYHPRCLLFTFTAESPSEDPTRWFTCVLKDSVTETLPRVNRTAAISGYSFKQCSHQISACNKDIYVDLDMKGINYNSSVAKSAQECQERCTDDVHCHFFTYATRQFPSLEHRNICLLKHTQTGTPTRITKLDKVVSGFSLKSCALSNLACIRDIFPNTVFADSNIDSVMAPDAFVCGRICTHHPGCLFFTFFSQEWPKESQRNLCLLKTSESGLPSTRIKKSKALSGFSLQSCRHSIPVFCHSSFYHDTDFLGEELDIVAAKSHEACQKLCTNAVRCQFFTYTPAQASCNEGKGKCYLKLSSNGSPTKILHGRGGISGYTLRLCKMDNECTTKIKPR
Chain of Coagulation factor XI (Homo sapiens) (P03951 388-625 limits assumed): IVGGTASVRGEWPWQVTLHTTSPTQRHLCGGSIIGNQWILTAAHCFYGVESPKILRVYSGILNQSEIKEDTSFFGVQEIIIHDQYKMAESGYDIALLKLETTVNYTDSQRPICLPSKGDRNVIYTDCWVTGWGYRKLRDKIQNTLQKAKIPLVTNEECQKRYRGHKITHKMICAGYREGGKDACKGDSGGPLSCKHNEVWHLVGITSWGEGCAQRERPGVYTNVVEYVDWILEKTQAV
As for `Nc1[nH]c(=S)nc2nc(-c3ccccc3)c(-c3ccccc3)nc12`, the inhibition is 4.09%.

`CCOC(=O)c1ccc(NC(=O)Cn2cnc3cc(C)c(C)cc32)cc1`: the inhibition is -1.09%.

On to `CCOC(=O)c1ccccc1NC(=S)N1CCC(C(N)=O)CC1`, for which the inhibition was -1.65%.

Regarding `CCSC1=NCCN1C(=O)c1ccc(S(=O)(=O)N(CC)CC)cc1`, the inhibition is -2.2%.

On to `COCCN(C(=S)Nc1cccc(Cl)c1C)C(C)c1ccco1` (stereo unspecified), for which the inhibition was -2.82%.

As to `O=C(CCN1CCN(C/C=C/c2ccccc2)CC1)Nc1cccc(F)c1`, the inhibition is -3.15%.

On to `CC(NC(=S)Nc1ccccc1)C1COc2ccccc2O1` (stereo unspecified), for which the inhibition was 3.5%.

Consider `Cc1cc(C(=O)OCC(=O)Nc2nnc(C(C)C)s2)c2ccccc2n1`, for which the inhibition is -3.05%.

For the molecule `CCC1SC(CC)C(=O)N(CC(=O)NC2CCCCC2)C1=O` (stereo unspecified), the inhibition is 26%.

In the case of `CC1=C(C(=O)N(C)C)C(c2ccccc2OC(F)F)NC(=O)N1` (stereo unspecified), the inhibition was 0.62%.

In the case of `CC(C)n1c(O)c(N=Nc2ccccn2)c2ccccc21`, the inhibition is 0.21%.

With `CCOc1cc(CO)ccc1OCC(=O)N1CCCCC1`, the inhibition is 40.9% (active).

As for `COc1cccc(-n2nc(C(=O)N3CCN(Cc4ccccc4)CC3)c3ccccc3c2=O)c1`, the inhibition is -0.09%.

`O=c1nc(N/N=C/c2ccco2)cn[nH]1`: the inhibition was -0.64%.

`CN(CCc1ccccn1)C(=O)CCC1CCCN(Cc2ccccc2OC(F)F)C1` (stereo unspecified): the inhibition was -3.18%.

In the case of `O=C(CNCCC1=CCCCC1)Nc1ccccc1N1CCCCCC1`, the inhibition is -2.46%.

For `COc1cc2[nH]c(=O)n(Cc3ccc(C(=O)NC4CCN(Cc5ccccc5)CC4)cc3)c(=O)c2cc1OC`, the inhibition was -5.4%.

On to `O=C(O)CCN=C1CCc2ccccc2N1`, for which the inhibition was -7.58%.

With `Cc1nc(N)[nH]c(=O)c1Oc1cccc(C(F)(F)F)c1`, the inhibition is -2.42%.

On to `COc1cccc(N2C(=O)CC(N3CCc4ccccc4C3)C2=O)c1` (stereo unspecified), for which the inhibition is -2.99%.

In the case of `CCCCCC(=O)Nc1ccc(S(=O)(=O)Nc2ccc(Cl)nn2)cc1`, the inhibition is -12.1%.

`Cc1nc(N2CCOCC2)sc1C(=O)NN`: the inhibition is -11.6%.

On to `O=C(N/N=C/c1cc2c(cc1Br)OCO2)C1COc2ccccc2O1` (stereo unspecified), for which the inhibition was -10.7%.

In the case of `COC(=O)Cc1[nH]n(-c2nc3ccccc3s2)c(=O)c1C(C)=Nc1ccc(OC)cc1`, the inhibition is 2.75%.

`CCc1ccc(S(=O)(=O)Nc2ccc(C)c(NS(C)(=O)=O)c2)cc1`: the inhibition is 1.46%.

Regarding `Cc1ccc(NC(=O)C2CCCN(S(=O)(=O)c3c(C)noc3C)C2)c(C)c1` (stereo unspecified), the inhibition was -3.38%.

On to `Oc1ccc2ccccc2c1N=Nc1nccs1`, for which the inhibition is 1.08%.

Take `CC(C)c1nc(SCC(=O)NC(=O)NC(C)(C)C)n[nH]1`: the inhibition is 1.78%.

Consider `COc1ccc(C(=O)NNC(=O)c2cc(C)[nH]n2)cc1`, for which the inhibition was 1.62%.

For `COCCN(CCOC)c1nc(N)c2c(N)nc3c(c2c1C#N)CC(=O)N3Cc1ccc(Cl)cc1`, the inhibition is -10.3%.

Turning to `COc1cccc(/C=C/C(=O)Nc2ccc3c(c2)OCCO3)c1`, the inhibition was -8.27%.

For `COCCn1c(N)c(N(Cc2ccccc2)C(=O)C2CCCCC2)c(=O)[nH]c1=O`, the inhibition was -2.52%.

As for `COc1ccc(CN2C(=O)CC(Cc3ccc(C)cc3)C2=O)cc1OC` (stereo unspecified), the inhibition was 16.3%.

For the molecule `COc1ccc(OCc2n[nH]c(=S)n2N)cc1`, the inhibition is -0.79%.

Regarding `CCCCOc1ccc(C(=O)N/C(=C/C=C/c2ccccc2)C(=O)N2CCOCC2)cc1`, the inhibition was 5.26%.

For the molecule `NC(=O)Cn1nc([N+](=O)[O-])nc1Oc1ccc(Br)cc1`, the inhibition is 0.41%.

On to `Cc1ccc(C2CCN(C(=S)Nc3cccc(Cl)c3)C2)cc1` (stereo unspecified), for which the inhibition was -2.9%.

Regarding `Cc1cc(NC(=O)c2cccc(N3C(=O)CCC3=O)c2)no1`, the inhibition is 7.9%.

For the molecule `C=CCN(C(=O)Nc1ccc2c(c1)nc(C)n2C)c1ccccc1`, the inhibition was 26.2%.

As for `C=CC(COCc1ccccc1)N(Cc1ccccc1)S(=O)(=O)c1ccccc1Br` (stereo unspecified), the inhibition is -5.35%.

In the case of `Cn1cnc(S(=O)(=O)Nc2ccc3c(c2)OCCO3)c1`, the inhibition was 3.26%.

For `COc1ccccc1CN(C)c1nnnn1-c1ccccc1`, the inhibition is -0.22%.

Turning to `O=C(NCc1cccnc1)Nc1cccc(NC(=O)NCc2cccnc2)c1F`, the inhibition was -0.25%.

As to `Cc1ccccc1C(=O)Nc1ccc(N2CCCCCC2)cc1`, the inhibition is -3.76%.

Turning to `COc1ccc(OC)c(C(=O)c2ccc(C(=O)N3CCN(Cc4csc(C)n4)CC3)cc2)c1`, the inhibition was 1.41%.

For `COc1ccccc1NC(=O)c1cc(Cl)nc2ccccc12`, the inhibition was -7.34%.

Turning to `O=S(=O)(Nc1ccc2cn[nH]c2c1)c1ccccc1`, the inhibition was -7.54%.

With `CCOc1cc(CN2CCN(C(=O)CC(C)C)CC2)ccc1OC`, the inhibition is -13.4%.

Take `CCCCCCCCn1c2c(c(=N)c3c1CCC3)CCCC2`: the inhibition was 1.52%.

As for `CN(C)C(=S)Nc1ccc(Br)cc1Cl`, the inhibition was 1.74%.

On to `O=C(Nc1ccc(Cl)cc1)Nc1ccc(C(=O)N2CCOCC2)cc1`, for which the inhibition is 4.9%.

With `O=C(NCC(=O)N(CC1CCCO1)C(C(=O)NC1CCCCC1)c1ccccc1)c1ccco1` (stereo unspecified), the inhibition is -1.28%.

With `Cc1noc(C)c1S(=O)(=O)N1CCCC(C(=O)Nc2nccs2)C1` (stereo unspecified), the inhibition was 1.07%.

In the case of `CCC(C(=O)Nc1ccc2c(c1)OCCO2)c1ccccc1` (stereo unspecified), the inhibition is -1.53%.

Turning to `C/C(=N/NC(=O)CC(=O)N/N=C(\C)c1ccc([N+](=O)[O-])cc1)c1ccc([N+](=O)[O-])cc1`, the inhibition was 0.21%.

Consider `O=C(NC(=O)c1cc(OCC(F)(F)F)ccc1OCC(F)(F)F)Nc1ccccc1`, for which the inhibition was 10.4%.

For `CNc1ccc([N+](=O)[O-])cc1C(=O)O`, the inhibition was -2.33%.

Turning to `O=C(Nc1ccc(Cl)cc1)Nc1ccc(Oc2cccnc2)nc1`, the inhibition is -6.3%.

Regarding `CCOC(=O)CSC1=N/C(=C/c2ccc(-n3cncn3)cc2)C(=O)N1C(C)=O`, the inhibition is 3.79%.

As for `O=C(Nc1cccc(O)c1)c1ccc(C(=O)c2ccccc2)o1`, the inhibition is 4.5%.

On to `CCOC(=O)CNc1nc(Cl)nc(Nc2ccccc2)n1`, for which the inhibition is -1.06%.

For the molecule `O=C(NCc1ccccc1Cl)NC(=O)c1csc([N+](=O)[O-])c1`, the inhibition is -0.45%.

In the case of `O=C(CNC(=O)c1ccccc1)NCC(=O)OCC(=O)c1ccccc1` (Bz-Gly-Gly-OPac), the inhibition is -1.35%.

As to `CCOCCn1c(-c2ccccc2)nc2ccccc21`, the inhibition was 0.72%.

For the molecule `CC(C)Cc1nnc(NC(=O)CCC(=O)Nc2ccc3cn[nH]c3c2)s1`, the inhibition was 5.73%.

Take `CN1CCc2ccccc2C1Cc1ccccc1NC(=O)c1sc2ccccc2c1Cl` (stereo unspecified): the inhibition is 2.33%.

Regarding `O=C(CC(NC(=O)c1ccccc1)c1ccccc1)Nc1ccc(F)c(F)c1` (stereo unspecified), the inhibition was -2.03%.

For `Cc1ccc(C(=O)NNC(=O)OC(C)(C)C)c(Cl)c1`, the inhibition was 8.12%.

As to `Cc1noc(C)c1COC(=O)COc1ccc(-c2ccccc2)cc1`, the inhibition was 9.94%.

`COC(=O)c1c(NC(=O)CCCC(=O)O)sc2c1CCCCC2`: the inhibition is -0.58%.

In the case of `OC(c1nc2ccccc2[nH]1)C(O)C(O)C(O)c1nc2ccccc2[nH]1` (stereo unspecified), the inhibition is 1.7%.

Consider `N#Cc1ccccc1NC(=O)COc1c(Br)cc(Br)c2cccnc12`, for which the inhibition is 0.52%.

As to `Cc1c(Cl)cccc1NC(=O)Nc1ccc(C(=O)N2CCCC2)cc1`, the inhibition is 18.9%.

For the molecule `O=C(COc1ccccc1[N+](=O)[O-])N/N=C/c1ccc[nH]1`, the inhibition was 2.13%.

On to `O=C(Cn1cc(C(F)(F)F)ccc1=O)N/N=C/c1ccc(Cl)cc1Cl`, for which the inhibition was 6.17%.

`CCOC(=O)COc1cc(O)c2c(=O)cc(-c3ccccc3)oc2c1`: the inhibition is 45% (active).

Regarding `C=CCNC(=O)c1ccc2c3n(nc2c1)-c1ccc(C)cc1CO3`, the inhibition was 0.43%.

With `CCc1nc(C)cn1S(=O)(=O)c1cc([N+](=O)[O-])ccc1Cl`, the inhibition is -5.64%.

Regarding `COc1ccc(/C=N/n2c(C)cc(C)cc2=O)cc1`, the inhibition is 44.1% (active).

For `CC(C)(C)CC(C)(C)NCC(O)COCCOc1ccc(Br)cc1` (stereo unspecified), the inhibition is 1.54%.

With `COC(=O)c1ccc(S(=O)(=O)NCc2ccccc2)n1C`, the inhibition was 13.2%.

For `COc1ccc(CN(C(=O)c2cccs2)c2nccs2)cc1OC`, the inhibition is 0.51%.

With `O=C(CNCc1ccc(F)cc1)Nc1ccccc1-c1ccccc1`, the inhibition was 5.85%.

In the case of `COc1ccc(OC)c(Cc2nnc(CCC(=O)NC3CCCC3)o2)c1`, the inhibition is 4.91%.

As to `C#CCOCCOCCOCCNc1nc(N2CCN(C(=O)[C@H](CCC(=O)O)n3cc(C(N)CO)nn3)CC2)nc(N2CCN(C(=O)[C@H](CCCCN)n3cc(C(N)CC(C)C)nn3)CC2)n1` (stereo partly specified), the inhibition is 0.58%.

With `C/C(Cc1ccccc1)=N\NC(=O)CNC(=O)c1cccc(Br)c1`, the inhibition is 9.13%.

In the case of `Cc1cnc(NC(=O)Cn2cnc3c2c(=O)n(C)c(=O)n3C)s1`, the inhibition is -1.78%.

`O=C(Cc1ccc(F)cc1)N1CCN=C1SCc1cccc([N+](=O)[O-])c1`: the inhibition is -3.4%.

As to `Cc1cccc2cc(CN(C(=O)c3cccs3)c3ccccc3)c(=O)[nH]c12`, the inhibition is -1.12%.

Turning to `O=c1[nH]c(SCc2cccc(F)c2)nc2ccccc12`, the inhibition was -1.03%.

`Cc1cccc(NC(=O)c2cc(N3C(=O)CCC3=O)ccc2Cl)n1`: the inhibition is 45.3% (active).

Turning to `CCOc1cc2c(Cl)ncnc2c(OCC)c1OCC`, the inhibition is -5.65%.

Take `Cc1cccc(Oc2c([N+](=O)[O-])c(=O)n(C)c3ccccc23)c1`: the inhibition was -4.16%.

Consider `CCOC(=O)CN(C)S(=O)(=O)c1ccc(-c2cc(C(=O)OC)sc2C(F)(F)F)cc1`, for which the inhibition is 32.6%.

As to `CCOC(=O)C1CCN(C(=O)Nc2cccc(OC)c2)CC1`, the inhibition is -1.56%.

Regarding `Cc1nnc(NCCO)c2ccccc12`, the inhibition was 6.13%.
